PubChem BioAssay (NCI)
This is part of a sample that, as a whole, favours compounds with a hit. Of some 83,000 tested, about 20% had one in any assay.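 Interpretation: 100, growth as untreated; towards 0, rising growth inhibition; 0, no net growth; 0 to -100, cell death. Compounds scoring below 10 were considered active.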 Values without a mark were called inactive. Active and inactive are the calls of the source.

Tests used:
Experiment in all cases: NCI-60 one-dose screen, 48 h (100 = growth as untreated, 0 = no growth, -100 = all killed)
Conditions in all cases: 10 µM unless noted
SK-MEL-2 melanoma = test system: SK-MEL-2 melanoma
EKVX NSCLC = test system: EKVX NSCLC
SN12C renal = test system: SN12C renal
UO-31 renal = test system: UO-31 renal
TK-10 renal = test system: TK-10 renal
ACHN renal = test system: ACHN renal
CAKI-1 renal = test system: CAKI-1 renal
CCRF-CEM leukemia = test system: CCRF-CEM leukemia
MOLT-4 leukemia = test system: MOLT-4 leukemia
SR leukemia = test system: SR leukemia
RPMI-8226 leukemia = test system: RPMI-8226 leukemia
OVCAR-8 ovarian = test system: OVCAR-8 ovarian
OVCAR-5 ovarian = test system: OVCAR-5 ovarian
OVCAR-4 ovarian = test system: OVCAR-4 ovarian
SK-OV-3 ovarian = test system: SK-OV-3 ovarian
IGROV1 ovarian = test system: IGROV1 ovarian
OVCAR-3 ovarian = test system: OVCAR-3 ovarian
HS 578T breast = test system: HS 578T breast
NCI/ADR-RES ovarian = test system: NCI/ADR-RES ovarian

Structure (SMILES) | growth (SK-MEL-2 melanoma) | growth (EKVX NSCLC) | growth (SN12C renal) | growth (UO-31 renal) | growth (TK-10 renal) | growth (ACHN renal) | growth (CAKI-1 renal) | growth (CCRF-CEM leukemia) | growth (MOLT-4 leukemia) | growth (SR leukemia) | growth (RPMI-8226 leukemia) | growth (OVCAR-8 ovarian) | growth (OVCAR-5 ovarian) | growth (OVCAR-4 ovarian) | growth (SK-OV-3 ovarian) | growth (IGROV1 ovarian) | growth (OVCAR-3 ovarian) | growth (HS 578T breast) | growth (NCI/ADR-RES ovarian)
C[C@H]1[C@H](C)CC[C@]2(C(=O)NCC#CCN3CCN(C)CC3)CC[C@]3(C)C(=CC[C@@H]4[C@@]5(C)Cc6c([nH]c7ccccc67)C(C)(C)[C@@H]5CC[C@]43C)[C@H]12 | 105% | 86.5% | 81.2% | 67.6% | 88.8% | 96.3% | 91.9% | 66.7% | 44.6% | 4.29% (active) | 67% | 90.2% | 94.4% | 83.2% | 86.9% | 93.6% | 82.6% | 82.8% | 82.8%
O=C(Cn1c[n+](CC(=O)c2ccc(-c3ccccc3)cc2)c2ccccc21)Nc1cccc2cccnc12 | 19.4% | 47.6% | 14.9% | 67.9% | 88.5% | 90.1% | 44.8% | 10.5% | 11.4% | -17.1% (active) | -30.2% (active) | 20% | 62.8% | 10.3% | 50.5% | -38.2% (active) | -1.51% (active) | 33.5% | 96.7%
CNC(=O)c1cccc(Cn2nc(C)c(NC(=O)c3ccc(COc4ccc(C(F)(F)F)cc4C)cc3)c2C)c1 | 48.9% | 34% | 56.6% | 47.3% | 55.5% | 47.2% | 47% | 54.4% | 18% | 23.3% | 27.3% | 33.9% | 100% | 29.6% | 70.9% | 63.8% | 34% | 84.9% | 35.4%
O=[N+]([O-])CC(c1ccccc1)c1c[nH]c2ccccc12 (centres undefined) | 22.8% | 67% | 52.8% | 67.3% | 69.7% | 71.1% | 42% | 46.9% | 27.4% | 20.2% | 50.7% | 52.7% | 79.4% | 91.5% | 96.3% | 53.7% | 42.4% | 64% | 26%
COc1cccc(C(=O)NNc2nc(Cl)nc(N3CCN(C(c4ccccc4)c4ccccc4)CC3)n2)c1 | 79.1% | 89.6% | 70.9% | 93.4% | 97.8% | 54.6% | 68.7% | -5.32% (active) | 4.48% (active) | -23.8% (active) | 88% | 71.1% | 97.3% | 72.2% | 96% | 2.85% (active) | 10.5% | 91.6% | 88%
O=S(=O)(NCCCNc1nccc(-c2c(-c3cccc(O)c3)nc3occn23)n1)c1ccc(Cl)cc1 | 52.5% | 99.6% | 71.5% | 89.8% | 143% | 81% | 75.9% | 73.2% | 71.3% | 87.1% | 81% | 77.5% | 130% | 108% | 75.4% | 59.7% | 93.2% | 92.8% | 112%
COc1cc(C=O)ccc1OC1OC(COC(C)=O)C(OC(C)=O)C(OC(C)=O)C1OC(C)=O (centres undefined) | 98.6% | 99.9% | 97.9% | 93.1% | 107% | 107% | 98.8% | 54.9% | 110% | 60.7% | 92.1% | 102% | 103% | 103% | 103% | 113% | 104% | 104% | 103%
O=C(/C=C/c1ccc(F)cc1)c1ccc(NC(=O)N2CCN(c3cc4c(cc3F)c(=O)c(C(=O)O)cn4C3CC3)CC2)cc1 | 105% | 94.5% | 92.6% | 77.9% | 92.5% | 106% | 95.2% | 90.9% | 99.5% | 71.9% | 98.6% | 90.8% | 96.9% | 98.2% | 99.4% | 89.5% | 97.6% | 90.3% | 100%
Cc1ccc(NC(C(=O)c2ccccc2)c2ccccc2)cc1 (centres undefined) | 36.1% | 20.5% | 50.1% | 78.9% | 74.6% | 85% | 66.7% | 65.2% | 74.6% | 69% | 25.6% | 45.9% | 78.4% | 49.5% | 95.5% | 57.6% | 29.4% | 32.7% | 92.8%
COc1ccc(C/C(C)=C(/c2ccc(OCCCN(C)C)cc2)c2ccc(OC(C)=O)cc2)cc1 | 101% | 80.9% | 80.8% | 62.2% | 98.9% | 85% | 81.6% | 63.1% | 55.9% | 9.44% (active) | 79.2% | 95.5% | 85.7% | 79.6% | 88% | 58.4% | 91.1% | 64.1% | 92.3%
COc1cc2oc(-c3cccc(C(=O)Nc4ccc5c(c4)OCO5)c3)cc(=O)c2c(O)c1OC | 89.9% | 87% | 68.7% | 82.1% | 98.6% | 75.3% | 76.9% | 97.2% | 101% | 75.9% | 79.8% | 30.6% | 88.9% | 0.0679% (active) | 91.4% | 81.6% | 89.5% | 72.7% | 70.6%
Nc1c(C(=O)Nc2cccc3cnccc23)sc2nc3c(cc12)C(=O)CCC3 | 77.2% | 91.6% | 89.2% | 81.8% | 104% | 101% | 77.8% | 64.6% | 102% | 59.5% | 88.9% | 100% | 107% | 102% | 96.5% | 87.9% | 93.4% | 84.3% | 102%
O=C(CCN1CCCC1)Nc1ccc2c(NCCCc3ccccc3)c3ccccc3nc2c1 | 38.9% | 40.8% | 14% | 31.8% | 5% (active) | 33.1% | 27.5% | -11.8% (active) | -18.5% (active) | -22.3% (active) | -36.6% (active) | 9.97% (active) | 32.1% | -18.6% (active) | 13% | 11.7% | -70.7% (active) | 27.4% | 91.2%
CCN1C(=O)/C(=C/C(=O)OC)S/C1=N\NC(=O)c1cc2ccc1/C=C\c1ccc(cc1)/C=C\2 | 94.2% | 93.6% | 95% | 79% | 93.5% | 93.4% | 89.5% | 33.9% | 37.2% | -13.4% (active) | -14.3% (active) | 92.6% | 100% | 89.6% | 125% | 88.4% | 92.9% | 99% | 86.5%
CCCOc1ccc(/C=N/Nc2cc(C)nc3ccc(Br)cc23)cc1 | 93% | 81.7% | 84.4% | 72.6% | 111% | 97.7% | 91.3% | 28.3% | 73.9% | -1.3% (active) | 58.9% | 88.2% | 111% | 88.1% | 90.9% | 90.4% | 99.8% | 106% | 97.2%
O=S(=O)(NCCNc1nccc(-c2c(-c3cccc(F)c3)nc3sccn23)n1)c1ccccc1 | 51.8% | 53.3% | 40.3% | 15.4% | 59.5% | 26% | 39.1% | 33.6% | 16.6% | 29.3% | 43.5% | 33.9% | 79.6% | 40% | 57.2% | 4.9% (active) | 58.9% | 55.5% | 46.3%
